Data taken from PubChem BioAssay (Tox21).
Where “and” joins values, the source holds several entries; their conditions need not be identical. Equal entries are not always repeated. Results filed as inconclusive are left out. Calls of active or inactive are those of the source. Calls come from the whole dose curve; as a rule, active = well fitted cell-killing curve with a large enough effect in the repeat runs; inconclusive = weak or mixed curves; inactive = flat fitted curve, though single readings scatter.

assay: qHTS RealTime-Glo MT Cell Viability Assay in HepG2 cells - 8 hour (AID 1224873); details: RealTime-Glo luminescence; series mostly up to 76.8 µM; viability change, negative = cytotoxic: at the top concentration; note: nearly all actives have a fitted effect of over 55% in size
Excerpt: National Center for Advancing Translational Sciences [NCATS]
NIH Chemical Genomics Center [NCGC]
U.S. Environmental Protection Agency [EPA]
National Institutes of Environmental Health Sciences [NIEHS]
National Toxicology Program [NTP]
U.S. Food and Drug Administration [FDA]
Measure of cell viability is critical in the cell-base assay. Analysis of cell viability is necessary for the characterization of cell responses to cytotoxic drugs and environmental stress. A RealTime-Glo MT Cell Viability Assay to monitor cell viability in real time of continues cell culture during 40 hours of compound treatment was used to screen Tox21 10K library compounds in HepG2 cells. The RealTime-Glo MT Cell Viability Assay is a nonlytic, homogeneous, bioluminescent method to measure cell viability in real time using a simple, plate-based method. The assay involves adding NanoLuc luciferase and a cell-permeant prosubstrate to cells in culture. Viable cells reduce the proprietary prosubstrate to generate a substrate for NanoLuc luciferase. This substrate diffuses from cells into the surrounding culture medium, where it is rapidly used by the NanoLuc Enzyme to produce a luminescent signal. The signal correlates with the number of viable cells, making the assay well suited for cytotoxicity studies.
Tox21 Assay Protocol Summary:
The mixture of HepG2 cell suspension and reagents were dispensed at 600cells/6 ul/well in 1536-well tissue culture treated black solid bottom plates using a Multidrop dispenser. After the assay plates were incubated at a 37 C/5% CO2 incubator for 5 hours, 23 nL of compounds dissolved in DMSO, positive and negative controls was transferred to the assay plate by a pintool work station. The plates were incubated at 37 C for 40 hours. The luminescence intensity were measured at 0h, 8h, 16h, 24h, 32h and 40h time points using ViewLux plate reader during compound treatment.
% is set by controls: 0 for no effect and ±100 for the full control effect.

Structure (SMILES)	outcome	viability change, negative = cytotoxic
Nc1ccccc1[N+](=O)[O-]	inactive	
O=c1[nH]c(=O)n([C@H]2C[C@H](O)[C@@H](CO)O2)cc1Br	inactive	
C=C(C)C(=O)O[C@H]1C[C@@H]2CC[C@@]1(C)C2(C)C	inactive	
CSCCC=O	inactive	
CC(=O)c1ccccc1	inactive	
O=C(O)c1ccc2c(c1)C(=O)OC2=O	inactive	
OCC(CO)(CBr)CBr	inactive	
c1ccc(OCCOc2ccccc2)cc1	inactive	
CCN(CC)CCCC(C)Nc1ccnc2cc(Cl)ccc12 (stereo not given)		-1.01% [at 6.97 µM] (inactive) and -3.34% [at 15.8 µM] (inactive)
C=C(C)C(=O)OCCOCCOCCOC(=O)C(=C)C	inactive	
O=C(O)CC(C(=O)O)C(CC(=O)O)C(=O)O (stereo not given)	inactive	
CCCCC(CC)COC(=O)C(C#N)=C(c1ccccc1)c1ccccc1 (stereo not given)	inactive	
Cc1ccc(N(C)C)cc1	inactive	
CCCCCCCCC/C=C/CC1CC(=O)OC1=O (stereo not given)		2.47% (inactive)
Cc1cnc(C(=O)NCCc2ccc(S(=O)(=O)NC(=O)NC3CCCCC3)cc2)cn1	inactive	
CC1=CC(=O)NS(=O)(=O)O1	inactive	
COc1ccc(NC(C)=O)cc1N	inactive	
Fc1ccc(Br)cc1	inactive	
Cc1ccc(S(N)(=O)=O)cc1	inactive	
C=CCOC(=O)c1ccccc1C(=O)OCC=C	inactive	

Structure (SMILES)	outcome	viability change, negative = cytotoxic
CCCCC(CC)COC(=O)CS (stereo not given)	inactive	
O=C(O)c1cc(=O)c2c(OCC(O)COc3cccc4oc(C(=O)O)cc(=O)c34)cccc2o1	inactive	
CCCCCCCCCC	inactive	
Cc1cccnc1	inactive	
CCCCCC(N)=O	inactive	
CC1CCC2CC1C2(C)C (stereo not given)	inactive	
C[C@H]1C[C@H]2[C@@H]3CCC4=CC(=O)C=C[C@]4(C)[C@@]3(F)[C@@H](O)C[C@]2(C)[C@@]1(O)C(=O)CO	inactive	
O=C(O)CCCC[C@@H]1SC[C@@H]2NC(=O)N[C@@H]21	inactive	
CCCCCCCCCCCCCCCO	inactive	
Cc1cc(C)c(C)cc1C	inactive	
N[C@@H](Cc1cc(I)c(Oc2cc(I)c(O)c(I)c2)c(I)c1)C(=O)O	inactive	
Oc1cccc2ccccc12	inactive	
COc1ccc(Nc2ccccc2)c(C)c1	inactive	
NNc1nncc2ccccc12	inactive	
CCCCCCCCCCCCc1ccccc1	inactive	
CN(C)CCCN	inactive	
ON=C1CCCCC1	inactive	
Cc1cccc(O)c1	inactive	
CCN(CC)c1ccc(C(=O)c2ccccc2C(=O)O)c(O)c1	inactive	
C/C=C1/CC2C=CC1C2 (stereo not given)	inactive	
